Rows were chosen to be rich in hits. Some 7.2% of all compounds tested hit in one or more screens of this group.
HCV inh: qHTS Assay for Inhibitors of Hepatitis C Virus (HCV) | Potency, µM (doses to about 41.8 µM), usual class: inhibitors | AID 651820, 2012 | hit rate 3.4% among 340,000 | Huh7.5.1 HCVcc-Cre infection, luciferase reporter, 44 h
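After 44 h co-culture of compound, cells and HCVcc-Cre (~0.5 moi), substrate is added for 15 min at room temperature and luciferase measured over 15 sec. Cells were seeded at 1,000/well and pre-cultured 4 h.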
Lassa entry inh: qHTS for Inhibitors of binding or entry into cells for Lassa Virus; Lassa virus pseudotype entry inhibition, cell reporter; Potency, µM (highest dose often 37.9 µM), hits mostly inhibitors; hit rate 1.2% among 300,000; AID 540256, 2011; calls by dose curve; tested in HEK293 cells; note: nearly all actives have a fitted effect of over 50% in size
Sm TGR inh: qHTS Assay for the Inhibitors of Schistosoma Mansoni Peroxiredoxins; AID 485364, 2010; purified TGR, DTNB reduction, TNB absorbance 405 nm; hit rate 3% among 360,000; Potency, µM (doses to about 114 µM), actives largely listed as inhibitors; note: nearly all actives have a fitted effect of over 60% in size
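TGR 20 nM + NADPH 100 uM (dispensed conc.), cpd preinc 15 min RT; start with NADPH (500 uM addition) then DTNB (15 mM addition). Kinetic TNB absorbance, 405 nm filter. Four-parameter Hill fit across titration.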
FMDV antiviral: High Throughput Screening for Foot and Mouth Disease Virus Antivirals; FMDV antiviral cell-based qHTS; Potency, µM (series often up to 57.9 µM), actives largely listed as inhibitors; hit rate 1.2% among 410,000; AID 1159524, 2015; calls by dose curve; tested in HEK293T cells; note: read-out not given here; nearly all actives have a fitted effect of over 45% in size
RE007 growth inh: qHTS Assay for Inhibitors of the HIV-1 protein Vpr. S. pombe RE007 Vpr strain, BacTiter-Glo ATP luminescence, 24 h. Potency, µM (series often up to 92.2 µM), hits mostly inhibitors. hit rate 0.21% among 360,000. AID 651644, 2012; active = well fitted falling curve with a large enough effect; inconclusive = small, poorly fitted or top-dose-only effect; inactive = no such curve, though single readings can be large or run the other way; note: nearly all actives have a fitted effect of over 50% in size
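Fission yeast strain RE007, carrying one chromosomally integrated HIV-1 vpr copy, was seeded at OD 0.01 in PMG+AL medium with 23 nL pinned compound. After 24 h at 30 °C and 99% humidity, viability was read by BacTiter-Glo luminescence.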
MARV entry inh: qHTS for inhibitors of binding or entry into cells for Marburg Virus; Marburg virus pseudotyped entry inhibition, cell reporter; Potency, µM (doses to about 37.8 µM), actives largely listed as inhibitors; hit rate 1.8% among 300,000; AID 540276, 2011; calls by dose curve; tested in HEK293 cells
Each line names hits and unclear results; the compound was inactive in the other large screens. Unless noted, calls come from the whole dose curve; as a rule, active = well fitted curve in the direction sought with a large enough effect; inconclusive = small, poorly fitted or top-dose-only effect, or another doubt; inactive = no such curve, though single readings can be large; an effect the other way counts as inactive or inconclusive.

CCOC(=O)c1c(C)[nH]c(C(=O)N/N=C\c2ccccc2Cl)c1C	HCV inh inconclusive, Lassa entry inh inconclusive
COc1ccc(CCNC(=O)c2cnc3ccc(C)cn3c2=O)cc1OC	none (no result: HCV inh, Lassa entry inh, RE007 growth inh)
Cc1ccc(/C=C/C(=O)O)cc1S(=O)(=O)N(C)CCO	Sm TGR inh 22µM
CN1CCN(CC(O)(c2ccc(Cl)cc2)c2ccc(Cl)cc2)CC1	HCV inh 3.2µM, MARV entry inh inconclusive
COc1cccc(C2(CC(=O)N3CCC(c4nc5ccccc5o4)CC3)CC(=O)N(C)C2=O)c1 (stereo unspecified)	none (no result: HCV inh, Lassa entry inh, Sm TGR inh, RE007 growth inh, MARV entry inh)
N#CC1(NC(=O)Cn2ncc(Cl)c(Cl)c2=O)CCCCC1	HCV inh 4.5µM, Lassa entry inh inconclusive, Sm TGR inh 18µM, FMDV antiviral inconclusive, MARV entry inh inconclusive
O=C(NCCc1ccccc1)c1ccc(NC(=O)c2cccnc2)cc1	none (no result: Lassa entry inh, MARV entry inh)
CCN1C(=O)C(=C2C=C(C)OC(C)=C2)C(=O)N(CC)C1=S	none (no result: Lassa entry inh, MARV entry inh)
CC(C)NC(=O)c1ccc2c(c1)N(Cc1cccc(Cl)c1)C(=O)c1ccccc1S2=O (stereo unspecified)	none (no result: HCV inh, RE007 growth inh, MARV entry inh)
CCCNS(=O)(=O)c1cccc(C(=O)NC2CCCc3ccccc32)c1 (stereo unspecified)	Lassa entry inh 18µM
CN1[C@@H]2CC[C@H]1CC(O[C@@H](c1ccccc1)c1ccc(Cl)cc1)C2 (stereo partly specified)	MARV entry inh 3.2µM (no result: HCV inh, Lassa entry inh, Sm TGR inh, RE007 growth inh)
CCN(CC)CCNC(=O)C1CCN(c2nn3cc(-c4ccc(F)cc4)nc3s2)CC1	Lassa entry inh inconclusive (no result: HCV inh, RE007 growth inh, MARV entry inh)
CC(C)Cc1nc(SCC(=O)N2CCCCC2)c2c(=O)n(C)c(=O)n(C)c2n1	HCV inh 25µM (no result: Lassa entry inh, MARV entry inh)
CCOC(=O)Nc1ccc2c3c(cccc13)-c1ccccc1-2	HCV inh 10µM (no result: Sm TGR inh)
Cc1ccc(S(=O)(=O)NNC(=O)C(=O)NNS(=O)(=O)c2ccc(C)cc2)cc1	RE007 growth inh inconclusive (no result: Lassa entry inh, MARV entry inh)
Cc1cc(C)nc(/N=C(\N)Nc2ccc(OCc3ccccc3)cc2)n1	HCV inh 10µM, Lassa entry inh inconclusive, FMDV antiviral 28µM, MARV entry inh inconclusive
O=C(NCc1ccccc1Cl)C1CCN(C(=O)N2CCOc3ccccc32)CC1	none (no result: HCV inh, RE007 growth inh, MARV entry inh)
NC(=O)CC1(c2ccccc2)CCCCC1	none (no result: HCV inh, Lassa entry inh, Sm TGR inh, MARV entry inh)
Cc1nn(-c2ccc(N3CCCCC3)nn2)c(C)c1CCC(=O)Nc1ccc(F)cc1F	Lassa entry inh inconclusive (no result: HCV inh, RE007 growth inh, MARV entry inh)
CCOc1ccc(-c2ccc(/C=C3/C(=N)N4C=CSC4=NC3=O)o2)c([N+](=O)[O-])c1	HCV inh 11µM, FMDV antiviral inconclusive
Cn1c(NCCCN2CCOCC2)nc2c1c(=O)n(Cc1ccc(Cl)cc1Cl)c(=O)n2C	HCV inh 11µM, FMDV antiviral inconclusive, MARV entry inh inconclusive
COc1ccc(-n2ncc3c(NCc4ccco4)ncnc32)cc1	Sm TGR inh 50µM, MARV entry inh inconclusive
O=C(Nc1ccc(-c2noc(CCc3ccccc3)n2)cc1)c1cccnc1	HCV inh 11µM, Lassa entry inh inconclusive, FMDV antiviral inconclusive, MARV entry inh inconclusive
O=C(Nc1ccc(S(=O)(=O)N2CCCC2)cc1)c1ccc([N+](=O)[O-])o1	HCV inh 2.8µM, FMDV antiviral inconclusive (no result: Lassa entry inh, Sm TGR inh, MARV entry inh)
O=C(Nc1cccc(C(F)(F)F)c1)C1CCN(c2nnc(-n3cccc3)s2)CC1	Lassa entry inh inconclusive (no result: HCV inh, RE007 growth inh, MARV entry inh)
CC1CCCC=CC2CC(OC(=O)CN(C)C)CC2C(O)C=CC(=O)O1 (stereo unspecified)	HCV inh 0.56µM, Lassa entry inh 1.4µM, RE007 growth inh inconclusive, MARV entry inh inconclusive (no result: Sm TGR inh)
BrCC1C[n+]2c(SCc3ccccc3)nc3sc4c(c3c2O1)CCCC4 (stereo unspecified)	Sm TGR inh 32µM, MARV entry inh inconclusive
COc1ccc(CNC(=O)c2cc3cccc4c3n2CC(C)S4)c(OC)c1 (stereo unspecified)	none (no result: HCV inh, RE007 growth inh, MARV entry inh)
Cc1ccc(-c2nnc(-c3cccs3)o2)cc1	Lassa entry inh inconclusive, RE007 growth inh 20µM (no result: Sm TGR inh)
COc1cc(/C=N/NC(=O)C(Cc2c[nH]c3ccccc23)NC(=O)OCC(C)C)cc([N+](=O)[O-])c1O (stereo unspecified)	Lassa entry inh inconclusive
O=C(NNC(=O)c1cccnc1SCc1cccc([N+](=O)[O-])c1)c1ccc(F)cc1	HCV inh inconclusive, Lassa entry inh inconclusive, MARV entry inh inconclusive
COc1ccc(-c2sc3ccc(N4CCOCC4)cc3c2C#CC(C)(C)O)cc1	HCV inh inconclusive (no result: Lassa entry inh, MARV entry inh)
CCSc1oc(-c2ccco2)nc1S(=O)(=O)c1ccc(F)cc1	Sm TGR inh 14µM, MARV entry inh inconclusive
COc1ccc(-c2nc(CSCC(=O)N3CCc4ccccc4C3)c(C)o2)cc1OC	HCV inh inconclusive, Sm TGR inh 32µM, FMDV antiviral inconclusive (no result: Lassa entry inh, MARV entry inh)
CC(C)N[C@@H](C)Cc1ccc(I)cc1	MARV entry inh 16µM (no result: HCV inh, Lassa entry inh, Sm TGR inh, FMDV antiviral, RE007 growth inh)
Cc1cc(N2CCOCC2)nc2ccc(NC(=S)NC(C)C)cc12	HCV inh inconclusive (no result: Lassa entry inh, MARV entry inh)
Cc1ccc(Cl)cc1NC(=O)C1CCCN(S(=O)(=O)c2c(C)noc2/C=C/N(C)C)C1 (stereo unspecified)	none (no result: HCV inh, RE007 growth inh)
CCOC(=O)C1CCCN(C(=O)Cn2ncc3c4ccccc4n(Cc4ccc(F)cc4)c3c2=O)C1 (stereo unspecified)	Lassa entry inh inconclusive, MARV entry inh inconclusive (no result: HCV inh, RE007 growth inh)
Oc1ccc(Nc2ncnc3scc(-c4ccccc4)c23)cc1	HCV inh 8.9µM, Lassa entry inh inconclusive, FMDV antiviral inconclusive, MARV entry inh inconclusive
COc1ccccc1C(=O)Nc1nc2nc(C)cc(=O)n2[nH]1	none (no result: HCV inh, RE007 growth inh)
CCC(C(=O)Nc1nnc(-c2ccco2)s1)c1ccccc1 (stereo unspecified)	Sm TGR inh 32µM
COc1ccc(CC(=O)NNc2ncnc3c2cnn3-c2ccccc2)cc1	Lassa entry inh 5.2µM
O=C(Cn1cc(SCc2c(F)cccc2Cl)c2ccccc21)N1CCCCCC1	Lassa entry inh inconclusive (no result: HCV inh, RE007 growth inh, MARV entry inh)
Cc1ccc(Cl)cc1NC(=O)C(NS(=O)(=O)c1ccc2c(c1)CCC(=O)N2)c1ccccc1 (stereo unspecified)	none (no result: HCV inh, RE007 growth inh)
O=c1c2cnn(-c3ccc(F)cc3)c2ncn1Cc1ccccc1Cl	MARV entry inh inconclusive (no result: HCV inh, RE007 growth inh)
COCCn1c(CN(C)Cc2ccccc2)nc2c1c(=O)n(C)c(=O)n2C	HCV inh inconclusive (no result: Lassa entry inh, MARV entry inh)
CCc1cccc(NC(=O)CCc2nc3cccnc3n2Cc2ccc(OC)cc2)c1	Lassa entry inh inconclusive (no result: HCV inh, RE007 growth inh)
Cc1noc(COc2ccccc2OC[C@H](O)CNC(C)(C)C)n1	none (no result: HCV inh, Lassa entry inh, Sm TGR inh, FMDV antiviral, RE007 growth inh)
CCC(COC)NC(=O)c1cnn(-c2ncc3c(n2)-c2ccccc2CCC3)c1C (stereo unspecified)	none (no result: HCV inh, Lassa entry inh, Sm TGR inh, RE007 growth inh, MARV entry inh)
Cc1cc(C)nc(/N=C(\N)Nc2cccc(OCc3ccccc3)c2)n1	HCV inh inconclusive, FMDV antiviral 32µM (no result: Lassa entry inh, MARV entry inh)
COC(=O)Cn1c(C)nc([N+](=O)[O-])c1Br	Lassa entry inh inconclusive, Sm TGR inh 6.3µM, MARV entry inh inconclusive
COCCNC(=S)N1CCC(C(=O)c2ccc(Cl)cc2)CC1	none (no result: HCV inh, Lassa entry inh, Sm TGR inh, MARV entry inh)
